Experimental findings from PubChem BioAssay (Tox21) are described below.

Records with an inconclusive call do not appear. More than one record can exist for a structure, and the calls need not agree. Activity calls are given as the source filed them. Unless noted, calls follow the shape of the dose curve; as a rule, active = well fitted curve in the direction sought with a large enough effect in the repeat runs; inconclusive = weak or mixed curves; inactive = no such curve, though single readings can be large; an effect the other way counts as inactive or inconclusive.

Test [1] can be described thus: qHTS assay to identify small molecule agonists of the vitamin D receptor (VDR) signaling pathway - cell viability counter screen (AID 743224). Also: series mostly up to about 63 µM; nearly all actives have a fitted effect of over 50% in size. In a few lines:
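CellTiter-Glo viability readout on VDR-bla cells, measured after 16 h of compound treatment at 37C in the same wells.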

Test [2] in a line: qHTS assay to identify small molecule antagonists of the vitamin D receptor (VDR) signaling pathway - cell viability counter screen (AID 743225). Also: nearly all actives have a fitted effect of over 50% in size. In a few lines: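 Cytotoxicity counter screen read by CellTiter-Glo luminescence (30 min, room temperature) in the same wells as the VDR-bla antagonist readout. HEK 293T VDR-UAS-bla cells had 16 h at 37C with compound and 3 nM (final) 1-alpha,25-dihydroxyvitamin D3, then 2 h with FRET substrate.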

Test [3] in a line: qHTS assay to identify small molecule agonists of the NFkB signaling pathway (AID 1159509; active = well fitted curve in the direction sought with a large enough effect in the signal ratio in the repeat runs, not every such curve was filed as active; the % refers to the signal ratio; also: series mostly up to about 61 µM). In a few lines:
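Beta-lactamase reporter assay run in quantitative high-throughput format on an NF-kB-responsive ME-180 line, with 5 hr compound treatment and a FRET-based blue/green fluorescence readout.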

A short description of test [4]: qHTS assay to identify small molecule agonists of the NFkB signaling pathway - cell viability counter screen (AID 1159515; calls by dose curve; also: series mostly up to about 61 µM; nearly all actives have a fitted effect of over 55% in size). Summed up: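 Tox21 library compounds were tested for cytotoxicity against NFkB-bla ME-180 cells during a 5 hr exposure at 37 C. CellTiter-Glo luminescence served as the viability read-out.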
Test [5] in a line: qHTS assay to identify small molecule agonists of the endoplasmic reticulum stress response signaling pathway (AID 1159516; active = well fitted activation curve with a large enough effect in the signal ratio in the repeat runs, not every such curve was filed as active; the % refers to the signal ratio). In a few lines: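 Fluorescence at 460 and 530 nm (405 nm excitation) reports beta-lactamase from an ER stress response element in HeLa cells treated 5 hr at 37 C.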
A short description of test [6]: qHTS assay to identify small molecule agonists of the endoplasmic reticulum stress response signaling pathway - cell viability counter screen (AID 1159517; calls by dose curve; also: series mostly up to about 61 µM; nearly all actives have a fitted effect of over 50% in size). In a few lines:
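Steps: seed 1,500 ESRE-bla HeLa cells per well; incubate overnight at 37 C, 5% CO2; add compounds in DMSO for 5 hr; run FRET substrate 2 hr RT; add CellTiter-Glo, wait 30 min, read luminescence.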

Test [7] is described as follows: qHTS assay to identify small molecule antagonists of the retinoid-related orphan receptor gamma (ROR-gamma) signaling pathway - cell viability counter screen (AID 1159520). Also: nearly all actives have a fitted effect of over 50% in size. In a few lines:
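Tet-on ROR gamma CHO cells were given compounds for 2 hr, then doxycycline hyclate at 1 uM final, and incubated 16 hr at 37 C. Viability was measured as ATP content by CellTiter-Glo luminescence.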

For test [8], the target named is Nuclear receptor ROR-gamma (Homo sapiens) (UniProt P51449). The test is described as follows: qHTS assay to identify small molecule antagonists of the retinoid-related orphan receptor gamma (ROR-gamma) signaling pathway (AID 1159521). In a few lines:
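Antagonist read-out: drop in luminescence (ONE-Glo) from an RORE-LUC reporter in CHO cells with doxycycline-inducible ROR-gamma; 2 hr compound pretreatment, 1 uM doxycycline, 16 hr incubation at 37 C.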

Test [9] is described as follows: qHTS assay to identify small molecule agonists of the AP-1 signaling pathway - cell viability counter screen (AID 1159525; calls by dose curve; also: nearly all actives have a fitted effect of over 55% in size). Summed up:
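Same-well cytotoxicity counter screen of the Tox21 10K library in ME-180 cells. The readout is ATP-dependent luminescence after 5 h compound treatment. Data are normalised to DMSO and tetra n-octyl ammonium bromide controls.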

Test [10] can be described thus: qHTS assay to identify small molecule agonists of the AP-1 signaling pathway (AID 1159526; calls by dose curve).
Test [11] has as its target Retinoic acid receptor RXR-alpha (Homo sapiens) (UniProt P19793). The test is described as follows: qHTS assay to identify small molecule agonists of the RXR signaling pathway (AID 1159527; calls by dose curve; also: nearly all actives have a fitted effect of over 35% in size; also: potency is read from the fitted curve at half-maximal effect). In a few lines: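 Agonist-mode beta-lactamase reporter assay: HEK 293T RXR-alpha-UAS-bla cells treated 16 hr at 37 C with compounds, 9-cis retinoic acid as positive control. LiveBLAzer FRET substrate, 405 nm excitation, 460/530 nm emission.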

Test [12] in a line: qHTS assay to identify small molecule agonists of the RXR signaling pathway - cell viability counter screen (AID 1159529). Summed up: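 CellTiter-Glo luminescence gave viability in the wells also read for beta-lactamase. Cells (RXR-alpha-UAS-bla HEK 293T, 2% charcoal-stripped FBS medium) had 5 hr plating, then 16 hr compound exposure at 37 C; tetraoctyl ammonium bromide served as positive control.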

Test [13] can be described thus: qHTS assay to identify small molecule antagonists of the retinoid acid receptor (RAR) signaling pathway - cell viability counter screen (AID 1159551). Also: nearly all actives have a fitted effect of over 35% in size. In a few lines: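 In this counter screen, the RARE-luciferase line C3RL4 was exposed for 6 h at 37 C and 5% CO2 to compounds with retinol at 1 uM final. Cellular ATP, read by luminescence, served as the viability measure.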

Test [14] can be described thus: qHTS assay to identify small molecule agonists of the retinoic acid receptor (RAR) signaling pathway (AID 1159553). Summed up: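 In this cell-based screen, 1,000 C3RL4 cells per well were cultured overnight, dosed with test chemicals in DMSO for 6 hr, and assessed for RARE luciferase luminescence.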
A short description of test [15]: qHTS assay to identify small molecule antagonists of the retinoic acid receptor (RAR) signaling pathway (AID 1159552; also: nearly all actives have a fitted effect of over 50% in size). In a few lines:
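Luminescent RARE reporter read-out in C3RL4 cells: 6 hr co-treatment at 37 C of test compounds with retinol at 1 uM final. Cells plated overnight beforehand; luciferase reagent incubated 30 min at room temperature before reading.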

Test [16] in a line: qHTS assay to identify small molecule antagonists of the estrogen related receptor (ERR) signaling pathway - cell viability counter screen (AID 1224818). Also: series mostly up to about 46 µM. Summed up: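 Viability of ERR cells, CellTiter-Fluor fluorescence; 17.5 h compound exposure at 37 C, DMSO vehicle; 30 min reagent incubation at 37 C/5% CO2.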
Test [17] in a line: qHTS assay to identify small molecule antagonists of the estrogen related receptor signaling pathway with the pleiotropic PPARgamma coactivator (PGC) cell viability counter screen (AID 1224822; also: series mostly up to about 46 µM). In a few lines: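 17.5 h compound treatment of PGC/ERR cells at 37 C; readout CellTiter-Fluor fluorescence; run alongside the PGC/ERR antagonist screen to flag cytotoxic compounds.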

Chain of Retinoic acid receptor RXR-alpha (Homo sapiens) (P19793 whole entry, looked up): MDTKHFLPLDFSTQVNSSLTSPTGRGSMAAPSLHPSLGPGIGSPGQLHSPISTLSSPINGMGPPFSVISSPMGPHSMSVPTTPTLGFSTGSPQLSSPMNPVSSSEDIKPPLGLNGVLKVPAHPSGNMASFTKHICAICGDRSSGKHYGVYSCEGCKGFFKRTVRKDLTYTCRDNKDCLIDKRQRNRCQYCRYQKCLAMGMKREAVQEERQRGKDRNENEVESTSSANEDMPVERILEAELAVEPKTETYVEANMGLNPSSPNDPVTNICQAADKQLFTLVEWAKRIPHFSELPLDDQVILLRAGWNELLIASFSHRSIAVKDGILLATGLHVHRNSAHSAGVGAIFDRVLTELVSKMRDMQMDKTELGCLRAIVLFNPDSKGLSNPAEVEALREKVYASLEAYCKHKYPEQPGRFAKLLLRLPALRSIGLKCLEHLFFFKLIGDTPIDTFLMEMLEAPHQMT

In the case of `CCCCCCO`, the outcome in test [1], in test [2], in [3], in test [4], in test [5] and in [7] was inactive. Further, the call in [9], in [12] and in test [13] was inactive. The Potency entry in test [6], in test [8], in test [10], in test [11] and in [14] was “inactive” each time.

With `CC(=O)Oc1ccc(C)cc1`, the result in test [1], in test [2], in [3], in [5], in test [7] and in test [9] was inactive. In addition, the call in test [12], in [13] and in [15] was inactive. Besides, the Potency result in [6], in test [8], in test [10], in test [11] and in test [14] was “inactive” in each case.

Regarding `CC1(C)OC[C@@H]2O[C@@]3(C(=O)O)OC(C)(C)O[C@H]3[C@@H]2O1`, the compound was classed as inactive in [1], in test [2], in test [3], in [4], in test [5] and in test [7]. Further, the call in test [9], in [12] and in [13] was inactive. Also, the Potency result in test [6], in test [8], in test [10] and in test [14] was “inactive” in each case. In test [11], the Potency was 21.9 µM (active) and inactive.

Consider `C[C@]12CCC(=O)C=C1CC[C@@H]1[C@@H]2[C@@H](O)C[C@@]2(C)[C@H]1CC[C@]2(O)C(=O)CO`, for which the call in test [1], in test [2], in [3], in test [5], in test [7] and in test [9] was inactive. Further, the compound was called inactive in test [12], in test [13], in test [15], in test [16] and in test [17]. In addition, the Potency entry in [6], in [8], in test [10], in [11] and in [14] was “inactive” throughout.

With `CCNc1ccccc1`, the outcome in [1], in test [2], in test [3], in test [4], in test [5] and in [7] was inactive. Further, the call in test [9], in [12] and in [13] was inactive. Also, the Potency result in [6], in test [8], in test [10], in test [11] and in test [14] was “inactive” each time.

On to `COc1ccc(N)c(C)c1`, for which the outcome in [1], in [2], in test [3], in [4], in [5] and in [7] was inactive. For the same compound, the compound was called inactive in test [9], in test [12] and in [13]. Moreover, the Potency result in test [6], in test [8], in test [10] and in [11] was “inactive” throughout.

Consider `CC(C)(C#N)c1cc(Cn2cncn2)cc(C(C)(C)C#N)c1`, for which the outcome in test [1], in test [2], in test [3], in test [4], in test [5] and in test [7] was inactive. The compound was classed as inactive in [9], in test [12] and in test [13]. Moreover, the Potency entry in test [6], in test [8], in test [10] and in test [11] was “inactive” each time.

For `O=C(OCC1CCC2OC2C1)C1CCC2OC2C1` (centres undefined), the compound was called inactive in [1], in [2], in test [3], in test [4], in test [5] and in [7]. Moreover, the compound was called inactive in [9], in [12] and in [13]. In addition, the Potency entry in [6], in test [8], in test [10], in [11] and in [14] was “inactive” throughout.

As for `CCOCC(=O)O`, the call in test [1], in test [2], in test [3], in test [4], in [5] and in test [7] was inactive. Also, the outcome in test [9], in test [12] and in test [13] was inactive. Besides, the Potency entry in [6], in test [8], in test [10], in [11] and in test [14] was “inactive” in each case.

Take `CCCCCCCCCCCC(=O)OC`: the result in test [1], in test [2], in test [3], in test [4], in test [5] and in [7] was inactive. For the same compound, the result in test [9], in [12] and in test [13] was inactive. The Potency entry in [6], in test [8], in test [10] and in [11] was “inactive” each time.
